# Results: the supplement of paper PMC4466140
# B1: unnamed (peptide)
# chain: SKAKRPKFLLDLQIK
# B2: unnamed (peptide)
# chain: QRKSLRRPTLSKPAV
# B3: unnamed (peptide)
# chain: YRRKSIPFAPHQITA
# Assays:
# Test in all cases: SPOT peptide array binding signal intensity (averaged, normalized) (arbitrary units (background-subtracted, floor 0; scale differs between SH3 domains)); higher = stronger binding of the SH3 domain to the peptide
# [1] = biological target: AgAbp1
# Method: (§1)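 GST-tagged SH3 domains from S. cerevisiae (Sc), A. gossypii (Ag), C. albicans (Ca) and S. pombe (Sp) were incubated at 10 ug/ml overnight at 4 C on cellulose SPOT membranes carrying 292 synthetic 15-mer peptides mined from the S. cerevisiae proteome (cysteines replaced by serines). Binding was detected with anti-GST antibody, HRP secondary and chemiluminescence, quantified with Genespotter, and reported as normalized spot intensities averaged over biological replicates.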
# [2] = biological target: AgBbc1
# Method: as §1
# [3] = biological target: AgBem1-D1
# Method: as §1
# [4] = biological target: AgBzz1-D1
# Method: as §1
# [5] = biological target: AgBzz1-D2
# Method: as §1
# [6] = biological target: AgCyk3
# Method: as §1
# [7] = biological target: AgFus1
# Method: as §1
# [8] = biological target: AgHof1
# Method: as §1
# [9] = biological target: AgHse1
# Method: as §1
# [10] = biological target: AgLsb1
# Method: as §1
# [11] = biological target: AgLsb4
# Method: as §1
# [12] = biological target: AgMyo5
# Method: as §1
# [13] = biological target: AgNbp2
# Method: as §1
# [14] = biological target: AgRvs167
# Method: as §1
# [15] = biological target: AgSho1
# Method: as §1
# [16] = biological target: AgSla1-D1-D2
# Method: as §1
# [17] = biological target: AgSla1-D3
# Method: as §1
# [18] = biological target: CaAbp1-D1
# Method: as §1
# [19] = biological target: CaAbp1-D2
# Method: as §1
# [20] = biological target: CaBbc1
# Method: as §1
# [21] = biological target: CaBem1-D1
# Method: as §1
# [22] = biological target: CaBzz1-D1
# Method: as §1
# [23] = biological target: CaBzz1-D2
# Method: as §1
# [24] = biological target: CaCyk3
# Method: as §1
# [25] = biological target: CaFus1
# Method: as §1
# [26] = biological target: CaHof1
# Method: as §1
# [27] = biological target: CaHse1
# Method: as §1
# [28] = biological target: CaLsb1
# Method: as §1
# [29] = biological target: CaLsb4
# Method: as §1
# [30] = biological target: CaMyo5
# Method: as §1
# [31] = biological target: CaNbp2
# Method: as §1
# [32] = biological target: CaRvs167
# Method: as §1
# [33] = biological target: CaRvs167-3
# Method: as §1
# [34] = biological target: CaSho1
# Method: as §1
# [35] = biological target: CaSla1-D1-D2
# Method: as §1
# [36] = biological target: CaSla1-D3
# Method: as §1
# [37] = biological target: ScAbp1
# Method: as §1
# [38] = biological target: ScBbc1
# Method: as §1
# [39] = biological target: ScBem1-D1
# Method: as §1
# [40] = biological target: ScBzz1-D1
# Method: as §1
# [41] = biological target: ScBzz1-D2
# Method: as §1
# [42] = biological target: ScCyk3
# Method: as §1
# [43] = biological target: ScFus1
# Method: as §1
# [44] = biological target: ScHof1
# Method: as §1
# [45] = biological target: ScHse1
# Method: as §1
# [46] = biological target: ScLsb1
# Method: as §1
# [47] = biological target: ScLsb2
# Method: as §1
# [48] = biological target: ScLsb3
# Method: as §1
# [49] = biological target: ScLsb4
# Method: as §1
# [50] = biological target: ScMyo3
# Method: as §1
# [51] = biological target: ScMyo5
# Method: as §1
# [52] = biological target: ScNbp2
# Method: as §1
# [53] = biological target: ScPex13
# Method: as §1
# [54] = biological target: ScRvs167
# Method: as §1
# [55] = biological target: ScSho1
# Method: as §1
# [56] = biological target: ScSla1-D1-D2
# Method: as §1
# [57] = biological target: ScSla1-D3
# Method: as §1
# [58] = biological target: SpAbp1-D1
# Method: as §1
# [59] = biological target: SpBbc1
# Method: as §1
# [60] = biological target: SpBzz1-D1
# Method: as §1
# [61] = biological target: SpBzz1-D2
# Method: as §1
# [62] = biological target: SpCyk3
# Method: as §1
# [63] = biological target: SpHof1
# Method: as §1
# [64] = biological target: SpHof1-2
# Method: as §1
# [65] = biological target: SpHof1-3
# Method: as §1
# [66] = biological target: SpHse1
# Method: as §1
# [67] = biological target: SpLsb1
# Method: as §1
# [68] = biological target: SpLsb4
# Method: as §1
# [69] = biological target: SpMyo1
# Method: as §1
# [70] = biological target: SpNbp2
# Method: as §1
# [71] = biological target: SpPex13
# Method: as §1
# [72] = biological target: SpRvs167
# Method: as §1
# [73] = biological target: SpSla1-D1-D2
# Method: as §1
# [74] = biological target: SpSla1-D3
# Method: as §1
binder,measurement,setting,value
B1,SPOT peptide array binding signal intensity,[1],32.5
same,SPOT peptide array binding signal intensity,[2],2
same,SPOT peptide array binding signal intensity,[3],60
same,SPOT peptide array binding signal intensity,[4],38
same,SPOT peptide array binding signal intensity,[5],29.5
same,SPOT peptide array binding signal intensity,[6],10
same,SPOT peptide array binding signal intensity,[7],152
same,SPOT peptide array binding signal intensity,[8],16.5
same,SPOT peptide array binding signal intensity,[9],154
same,SPOT peptide array binding signal intensity,[10],2.75
same,SPOT peptide array binding signal intensity,[11],16
same,SPOT peptide array binding signal intensity,[12],0.25
same,SPOT peptide array binding signal intensity,[13],11
same,SPOT peptide array binding signal intensity,[14],3.33
same,SPOT peptide array binding signal intensity,[15],15
same,SPOT peptide array binding signal intensity,[16],214
same,SPOT peptide array binding signal intensity,[17],5.5
same,SPOT peptide array binding signal intensity,[18],502
same,SPOT peptide array binding signal intensity,[19],337
same,SPOT peptide array binding signal intensity,[20],80.8
same,SPOT peptide array binding signal intensity,[21],13.5
same,SPOT peptide array binding signal intensity,[22],110
same,SPOT peptide array binding signal intensity,[23],127
same,SPOT peptide array binding signal intensity,[24],19
same,SPOT peptide array binding signal intensity,[25],510
same,SPOT peptide array binding signal intensity,[26],0.5
same,SPOT peptide array binding signal intensity,[27],≤ 0
same,SPOT peptide array binding signal intensity,[28],≤ 0
same,SPOT peptide array binding signal intensity,[29],3.5
same,SPOT peptide array binding signal intensity,[30],2
same,SPOT peptide array binding signal intensity,[31],72
same,SPOT peptide array binding signal intensity,[32],1.67
same,SPOT peptide array binding signal intensity,[33],40.8
same,SPOT peptide array binding signal intensity,[34],148
same,SPOT peptide array binding signal intensity,[35],11
same,SPOT peptide array binding signal intensity,[36],≤ 0
same,SPOT peptide array binding signal intensity,[37],19
same,SPOT peptide array binding signal intensity,[38],3.5
same,SPOT peptide array binding signal intensity,[39],9
same,SPOT peptide array binding signal intensity,[40],33
same,SPOT peptide array binding signal intensity,[41],24
same,SPOT peptide array binding signal intensity,[42],51
same,SPOT peptide array binding signal intensity,[43],268
same,SPOT peptide array binding signal intensity,[44],≤ 0
same,SPOT peptide array binding signal intensity,[45],486
same,SPOT peptide array binding signal intensity,[46],≤ 0
same,SPOT peptide array binding signal intensity,[47],≤ 0
same,SPOT peptide array binding signal intensity,[48],6
same,SPOT peptide array binding signal intensity,[49],2
same,SPOT peptide array binding signal intensity,[50],1.5
same,SPOT peptide array binding signal intensity,[51],1
same,SPOT peptide array binding signal intensity,[52],62
same,SPOT peptide array binding signal intensity,[53],4.25
same,SPOT peptide array binding signal intensity,[54],1.67
same,SPOT peptide array binding signal intensity,[55],398
same,SPOT peptide array binding signal intensity,[56],27
same,SPOT peptide array binding signal intensity,[57],5
same,SPOT peptide array binding signal intensity,[58],171
same,SPOT peptide array binding signal intensity,[59],1.75
same,SPOT peptide array binding signal intensity,[60],346
same,SPOT peptide array binding signal intensity,[61],0.5
same,SPOT peptide array binding signal intensity,[62],14.5
same,SPOT peptide array binding signal intensity,[63],25.2
same,SPOT peptide array binding signal intensity,[64],5
same,SPOT peptide array binding signal intensity,[65],386
same,SPOT peptide array binding signal intensity,[66],119
same,SPOT peptide array binding signal intensity,[67],1
same,SPOT peptide array binding signal intensity,[68],≤ 0
same,SPOT peptide array binding signal intensity,[69],≤ 0
same,SPOT peptide array binding signal intensity,[70],33.5
same,SPOT peptide array binding signal intensity,[71],2.5
same,SPOT peptide array binding signal intensity,[72],≤ 0
same,SPOT peptide array binding signal intensity,[73],3
same,SPOT peptide array binding signal intensity,[74],3
B2,SPOT peptide array binding signal intensity,[1],32
same,SPOT peptide array binding signal intensity,[2],108
same,SPOT peptide array binding signal intensity,[3],210
same,SPOT peptide array binding signal intensity,[4],40.5
same,SPOT peptide array binding signal intensity,[5],42
same,SPOT peptide array binding signal intensity,[6],1
same,SPOT peptide array binding signal intensity,[7],336
same,SPOT peptide array binding signal intensity,[8],66
same,SPOT peptide array binding signal intensity,[9],244
same,SPOT peptide array binding signal intensity,[10],4.25
same,SPOT peptide array binding signal intensity,[11],17
same,SPOT peptide array binding signal intensity,[12],1.5
same,SPOT peptide array binding signal intensity,[13],108
same,SPOT peptide array binding signal intensity,[14],1.67
same,SPOT peptide array binding signal intensity,[15],10
same,SPOT peptide array binding signal intensity,[16],14
same,SPOT peptide array binding signal intensity,[17],3.75
same,SPOT peptide array binding signal intensity,[18],272
same,SPOT peptide array binding signal intensity,[19],220
same,SPOT peptide array binding signal intensity,[20],338
same,SPOT peptide array binding signal intensity,[21],79
same,SPOT peptide array binding signal intensity,[22],78
same,SPOT peptide array binding signal intensity,[23],104
same,SPOT peptide array binding signal intensity,[24],16.5
same,SPOT peptide array binding signal intensity,[25],298
same,SPOT peptide array binding signal intensity,[26],≤ 0
same,SPOT peptide array binding signal intensity,[27],10
same,SPOT peptide array binding signal intensity,[28],0.5
same,SPOT peptide array binding signal intensity,[29],89.5
same,SPOT peptide array binding signal intensity,[30],3.5
B3,SPOT peptide array binding signal intensity,[61],0.5
same,SPOT peptide array binding signal intensity,[62],≤ 0
same,SPOT peptide array binding signal intensity,[63],25.8
same,SPOT peptide array binding signal intensity,[64],1.5
same,SPOT peptide array binding signal intensity,[65],106
same,SPOT peptide array binding signal intensity,[66],88.2
same,SPOT peptide array binding signal intensity,[67],4.5
same,SPOT peptide array binding signal intensity,[68],48
same,SPOT peptide array binding signal intensity,[69],5.5
same,SPOT peptide array binding signal intensity,[70],64
same,SPOT peptide array binding signal intensity,[71],19
same,SPOT peptide array binding signal intensity,[72],6.33
same,SPOT peptide array binding signal intensity,[73],≤ 0
same,SPOT peptide array binding signal intensity,[74],11
